Records with an inconclusive call do not appear. Activity calls are given as the source filed them. Calls follow the shape of the dose curve; as a rule, active = well fitted inhibition curve with a large enough effect; inconclusive = small, poorly fitted or top-dose-only effect; inactive = flat fitted curve, though single readings scatter.
test system: CRL-7250; experiment: Cytotoxic Profiling of Annotated Libraries Using Quantitative High-Throughput Screening (AID 1296008); settings: Five cell lines viability, CellTiter-Glo ATP luminescence, 48-72 h; max response: active compounds read low; also: nearly all actives have a fitted effect of over 60% in size
Method in brief: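 Cells exposed to compounds for 48 or 72 hr at 37 degrees Celsius. Viability read as ATP-coupled luminescence with CellTiter-Glo after 10 min at room temperature.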
% is scaled to controls: 0 for no effect and ±100 for the full control effect; potency is read from the fitted curve at half-maximal effect.

Q: For `Nc1nc2c(ncn2[C@@H]2O[C@@H]3COP(=O)(O)O[C@H]3[C@H]2O)c(=O)[nH]1`, which max response is on record?
A: -1.98% (inactive)

Q: `CC1OC(OC2C(O)C(OC3CCC4(C)C(CCC5(C)C4CC=C4C6CC(C)(COC7OC(CO)C(O)C(O)C7O)CC(O)C6(C)CCC45C)C3(C)C)OC(C(=O)O)C2O)C(O)C(O)C1OC1OCC(O)C(O)C1O` (stereo not given) was tested. Which max response did it give?
A: 3.82% (inactive)

Q: With `C[C@@H]1C(=O)O[C@H]2[C@H](O)C34[C@H]5C[C@@H](C(C)(C)C)C36[C@@H](OC(=O)[C@@H]6O)O[C@@]4(C(=O)O5)[C@@]12O` (stereo not given in full) as the compound, how does the max response read?
A: 3.72% (inactive)

Q: Which max response does the source give for `CN1CCc2nc(C(=O)N[C@@H]3C[C@@H](C(=O)N(C)C)CC[C@@H]3NC(=O)C(=O)Nc3ccc(Cl)cn3)sc2C1` here?
A: 3.08% (inactive)

Q: `CCN1CCN(Cc2ccc(NC(=O)Nc3ccc(Oc4cc(NC)ncn4)cc3)cc2C(F)(F)F)CC1` was tested. Which Potency did it give?
A: 25.9 µM (active)

Q: With `CC1=CC(=O)[C@H]2C(C)(C)CCC[C@]2(C)[C@@]1(O)CO` as the compound, how does the max response read?
A: -8.81% (inactive)

Q: With `CC1(C)CC[C@]2(C(=O)O[C@@H]3O[C@H](CO)[C@@H](O)[C@H](O)[C@H]3O)CC[C@]3(C)C(=CCC4[C@@]5(C)C[C@@H](O)[C@H](O)[C@@](C)(CO)C5CC[C@]43C)C2[C@@H]1O` (stereo not given in full) as the compound, how does the max response read?
A: 1.08% (inactive)

Q: For `COc1ccc(CC2NCCc3c2[nH]c2ccc(C)cc32)cc1OC` (stereo not given), which max response is on record?
A: -17.7% (inactive)

Q: `CC(=O)O[C@]1(C(C)=O)CC[C@H]2[C@@H]3C[C@H](C)C4=CC(=O)C=C[C@]4(C)[C@@]3(F)[C@@H](O)C[C@@]21C` was tested. Which max response did it give?
A: -19.1% (inactive)

Q: Which outcome does the source give for `CC(C)C(C(=O)N(C)C(C)C(N)=O)N(C)C(=O)C1CCCN1C(=O)/C=C/C=C/C(O)C(C)O` (stereo not given) here?
A: inactive

Q: How did the max response turn out when `NC(=O)Nc1cc(-c2cccc(F)c2)sc1C(=O)NC1CCCNC1` (stereo not given) was run?
A: -112% (inactive)

Q: How did the max response turn out when `CS(=O)(=O)c1ccc([C@H](CC2CCCC2)C(=O)Nc2nccs2)cc1` was run?
A: 1.1% (inactive)

Q: For `O=C(/C=C\c1ccc(O)cc1)N[C@@H](Cc1ccc(O)cc1)C(=O)O`, which max response is on record?
A: -7.69% (inactive)

Q: How did the max response turn out when `Cc1cc(=O)oc2c(C=O)c(O)ccc12` was run?
A: 0.427% (inactive)

Q: With `CCN1CCN(Cc2ccc(NC(=O)c3ccc(C)c(NC(=O)c4cncc(-c5cccs5)c4)c3)cc2C(F)(F)F)CC1` as the compound, how does the Potency read?
A: 0.461 µM (active)

Q: How did the outcome turn out when `O=C1NC(Cc2c[nH]c3ccccc23)C(=O)NC1Cc1cnc[nH]1` (stereo not given) was run?
A: inactive

Q: How did the max response turn out when `O=C(OCC1=CC(O)C2C=CO[C@@H](O[C@@H]3O[C@H](CO)[C@@H](O)[C@H](O)[C@H]3O)C12)c1ccccc1` (stereo not given in full) was run?
A: -3.02% (inactive)

Q: How did the max response turn out when `CC(C)C(C#N)O[C@@H]1O[C@H](CO[C@@H]2O[C@@H](C)[C@H](O)[C@@H](O)[C@H]2O)[C@@H](O)[C@H](O)[C@H]1O` (stereo not given in full) was run?
A: -4.82% (inactive)

Q: Which max response does the source give for `O=C1CSc2ccccc2N1Cc1cccc(C(F)(F)F)c1` here?
A: -9.14% (inactive)

Q: For `CSc1ccc(C(=O)N[C@@H]2CCCC[C@@H]2NC(=O)CNC(=O)c2cc(C(F)(F)F)ccc2NC(=O)NC(C)C)cc1`, which max response is on record?
A: -1.98% (inactive)

Q: With `CC1=CC(=O)CC(C)(CO)C1(O)/C=C/C(C)O[C@@H]1O[C@H](CO)[C@@H](O)[C@H](O)[C@H]1O` (stereo not given in full) as the compound, how does the max response read?
A: -0.153% (inactive)

Q: `CC1CCC2(C(=O)O)CCC3(C)C(=CCC4C5(C)CCC(OC(=O)/C=C/c6ccccc6)C(C)(C)C5CCC43C)C2C1C` (stereo not given) was tested. Which outcome did it give?
A: inactive

Q: Which max response does the source give for `CC1OC(OCC2OC(OC3CCC4(C)C(CCC5(C)C4CC=C4C6CC(C)(C)CCC6(C(=O)OC6OC(CO)C(O)C(O)C6O)CCC45C)C3(C)CO)C(O)C(O)C2O)C(O)C(O)C1O` (stereo not given) here?
A: -3.44% (inactive)

Q: For `C[C@@H]1[C@H]2[C@H](O[C@@H]3O[C@H](CO)[C@@H](O)[C@H](O)[C@H]3O)OC=C(C(=O)O)[C@H]2C[C@@H]1O`, which outcome is on record?
A: inactive

Q: How did the Potency turn out when `Cc1ccc(-c2ccc3ncc4c(c3n2)n(C2CCN(C(=O)[C@H](C)O)CC2)c(=O)n4C)cn1` was run?
A: 0.146 µM (active)

Q: Which max response does the source give for `CC(=O)OC/C=C(\C)C(CC1C(C)=C(OC(C)=O)C(=O)C2C(C)(C)C(O)CCC12C)OC(C)=O` (stereo not given) here?
A: 1.57% (inactive)

Q: How did the max response turn out when `COC1CC(OC2CCC3(C)C(=CCC4C3C(OC(C)=O)C(OC(=O)/C=C/c3ccccc3)C3(C)C(C(C)O)CCC43O)C2)OC(C)C1OC1CC(OC)C(OC2OC(C)C(OC3OC(CO)C(O)C(O)C3O)C(OC)C2O)C(C)O1` (stereo not given) was run?
A: 2.68% (inactive)

Q: How did the outcome turn out when `COc1cc(C2Oc3c(OC)cc(CCCO)cc3C2CO)ccc1O[C@H]1O[C@H](C)[C@@H](O)[C@H](O)[C@@H]1O` (stereo not given in full) was run?
A: inactive

Q: How did the max response turn out when `CC/C=C\CCO[C@@H]1O[C@H](CO)[C@@H](O)[C@H](O)[C@H]1O` was run?
A: -3.17% (inactive)

Q: How did the Potency turn out when `Cn1c(=O)n(-c2ccc(C(C)(C)C#N)cc2)c2c3cc(C#Cc4cccnc4)ccc3ncc21` was run?
A: 0.0224 µM (active)

Q: How did the max response turn out when `C[C@@H]1O[C@@H](O[C@@H]2CO[C@@H](O[C@H]3CC[C@@]4(C)C(CC[C@]5(C)C4CC=C4[C@@H]6CC(C)(C)CC[C@]6(C(=O)O[C@@H]6O[C@H](CO)[C@@H](O)[C@H](O)[C@H]6O)CC[C@]45C)[C@]3(C)CO)[C@H](O)[C@H]2O[C@@H]2O[C@H](CO)[C@@H](O)[C@H](O)[C@H]2O)[C@H](O)[C@H](O)[C@H]1O` (stereo not given in full) was run?
A: -2.09% (inactive)

Q: Which max response does the source give for `Cc1c(F)cc(C(=O)NC2CC2)cc1-c1c(F)cn2c(C(C)(C)C)nnc2c1F` here?
A: -14.4% (inactive)

Q: Which max response does the source give for `CC1=C(C(=O)O)/C(=C/CO[C@@H]2O[C@H](COC(=O)/C=C/c3ccc(O)cc3)[C@@H](O)[C@H](O)[C@H]2O)C(O)C1` (stereo not given in full) here?
A: 0.839% (inactive)

Q: `CC[C@@](C)(Nc1ccnc(-c2c[nH]c3ncccc23)n1)C(=O)NCC(F)(F)F` was tested. Which outcome did it give?
A: inactive

Q: Which Potency does the source give for `Nc1ccc(-c2cccc3c(=O)cc(N4CCOCC4)oc23)cc1` here?
A: 5.8 µM (active)

Q: `CC1(C)CC2C(O)c3cocc3CC(C)(O)C2C1` (stereo not given) was tested. Which max response did it give?
A: 0.847% (inactive)

Q: How did the max response turn out when `CC(=O)O[C@@H]1c2c(C)coc2C(=O)[C@@]23O[C@@H]2CC[C@H](C)[C@@]13C` was run?
A: 3.98% (inactive)

Q: `CCNCc1nc2c(N)nc3ccccc3c2n1CC(C)(C)O` was tested. Which outcome did it give?
A: inactive

Q: How did the Potency turn out when `CCC(C)C(=O)O[C@H]1CCC=C2C=C[C@H](C)[C@H](CC[C@@H](O)C[C@@H](O)CC(=O)O)[C@H]21` (stereo not given in full) was run?
A: 7.96 µM (active)

Q: `CC(O)/C=C/C1(O)C2(C)COC1(C)CC(O)C2` (stereo not given) was tested. Which max response did it give?
A: -12.7% (inactive)

Source: PubChem BioAssay (NCATS)
